Assay results: PubChem BioAssay (Tox21)
“And” between values parts separate entries of the source, which are not always exact repeats. Equal values may be shown once. Inconclusive results are not listed. Entries that show only a call come without a potency. A number with no mark means an inactive call. The source made the active and inactive calls. Calls come from the whole dose curve; as a rule, active = well fitted curve in the direction sought with a large enough effect in the repeat runs; inconclusive = weak or mixed curves; inactive = no such curve, though single readings can be large; an effect the other way counts as inactive or inconclusive.

Key:
[1] = A CellTox Green Cytotoxicity Assay to monitor cytotoxicity in HEK293 cells - 40 hour (AID 1224871); conditions: CellTox Green fluorescence; series mostly up to 76.8 µM; note: nearly all actives have a fitted effect of over 45% in size
Method in brief: (§1)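 Homogeneous no-lysis format: HEK293 cell suspension mixed with CellTox Green reagent, seeded, incubated 5 h at 37 C/5% CO2, then dosed by pintool with compound in DMSO.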

[2] = qHTS RealTime-Glo MT Cell Viability Assay in HEK293 cells - 16 hour (AID 1224872); conditions: RealTime-Glo luminescence; series mostly up to 76.8 µM; note: nearly all actives have a fitted effect of over 50% in size
Method in brief: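 Nonlytic real-time viability readout: viable cells convert prosubstrate to NanoLuc substrate, giving luminescence proportional to live cell number. HEK293, 600 cells/well, compound added after 5 h, continuous culture at 37 C.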

[3] = qHTS RealTime-Glo MT Cell Viability Assay in HepG2 cells - 8 hour (AID 1224873); conditions: RealTime-Glo luminescence; series mostly up to 76.8 µM; note: nearly all actives have a fitted effect of over 55% in size
Method in brief: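 HepG2 cells mixed with RealTime-Glo MT reagents (NanoLuc plus cell-permeant prosubstrate) were seeded at 600 cells/well, incubated 5 h at 37 C/5% CO2, then pinned with compounds in DMSO; nonlytic luminescence tracked viability during 40 h treatment.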

[4] = qHTS RealTime-Glo MT Cell Viability Assay in HEK293 cells - 40 hour (AID 1224874); conditions: RealTime-Glo luminescence; max response: stronger effect = lower value; note: nearly all actives have a fitted effect of over 50% in size
Method in brief: (§2)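 Measured as luminescence from the same continuously cultured HEK293 wells at successive time points (0, 8, 16, 24, 32, 40 h) after compound addition. Reagent present from seeding; dosing at 5 h; incubation 37 C.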

[5] = A CellTox Green Cytotoxicity Assay to monitor cytotoxicity in HEK293 cells - 24 hour (AID 1224875); conditions: CellTox Green fluorescence; series mostly up to 76.8 µM; note: nearly all actives have a fitted effect of over 45% in size
Method in brief: as §1

[6] = qHTS RealTime-Glo MT Cell Viability Assay in HepG2 cells - 32 hour (AID 1224877); conditions: RealTime-Glo luminescence; series mostly up to 76.8 µM; note: nearly all actives have a fitted effect of over 55% in size
Method in brief: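 Luminescence read-out: viable HepG2 cells reduce a prosubstrate to a NanoLuc substrate, giving a signal proportional to live cell number. Reads taken at 0, 8, 16, 24, 32 and 40 h of compound exposure at 37 C.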

[7] = A CellTox Green Cytotoxicity Assay to monitor cytotoxicity in HepG2 cells - 24 hour (AID 1224878); conditions: CellTox Green fluorescence; series mostly up to 76.8 µM; note: nearly all actives have a fitted effect of over 45% in size
Method in brief: (§3)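 Fluorescent DNA-binding dye, 600 HepG2 cells/well, 5 h preincubation then compound in DMSO; same plates read at 0–40 h, 37 C.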

[8] = A CellTox Green Cytotoxicity Assay to monitor cytotoxicity in HepG2 cells - 40 hour (AID 1224879); conditions: CellTox Green fluorescence; series mostly up to 76.8 µM; note: nearly all actives have a fitted effect of over 40% in size
Method in brief: as §3

[9] = qHTS RealTime-Glo MT Cell Viability Assay in HEK293 cells - 0 hour (AID 1224880); conditions: RealTime-Glo luminescence; series mostly up to 76.8 µM; note: nearly all actives have a fitted effect of over 45% in size
Method in brief: as §2

[10] = A CellTox Green Cytotoxicity Assay to monitor cytotoxicity in HepG2 cells - 16 hour (AID 1224876); conditions: CellTox Green fluorescence; series mostly up to 76.8 µM; note: nearly all actives have a fitted effect of over 45% in size
Method in brief: as §3
Potency is the fitted concentration of half-maximal effect.

SMILES | Potency [1] | Potency [2] | Potency [3] | max response [4] [%] | Potency [5] | Potency [6] | Potency [7] | Potency [8] | Potency [9] | Potency [10] | Potency [4]
CCCCCCC[CH2][Sn]([Cl])([Cl])[CH2]CCCCCCC | inactive | inactive | inactive | -19.1 | inactive | inactive | inactive | inactive | inactive | – | –
CNC(C)(C)Cc1ccccc1 | inactive | inactive | inactive | 6.36 | inactive | inactive | inactive | inactive | inactive | inactive | –
CC1CCCC1 | inactive | inactive | inactive | -28.5 | inactive | inactive | inactive | inactive | inactive | – | –
O=C1C(Cl)=C(Cl)C(=O)C(Cl)=C1Cl | 17.3 µM (active) and 19.5 µM (active) | 27.4 µM (active) | 43.5 µM (active) and 21.9 µM (active) | – | 21.8 µM (active) and 24.5 µM (active) | – | 24.5 µM (active) and 17.4 µM (active) | 21.8 µM (active) and 17.4 µM (active) | 3.08 µM (active) and 9.77 µM (active) | 48.8 µM (active) and 19.5 µM (active) | 21.8 µM (active) and 21.9 µM (active)
COP(=O)(OC)Oc1ccc([N+](=O)[O-])cc1 | inactive | inactive | inactive | -20.5 | inactive | inactive | inactive | inactive | inactive | inactive | –
C[N+]1(C)[C@@H]2CC[C@H]1CC(OC(=O)C(CO)c1ccccc1)C2 (stereo not given in full) | inactive | inactive | inactive | 8.28 | inactive | – | inactive | inactive | inactive | inactive | –
Cc1ccc([N+](=O)[O-])[c]2c1[O][Hg]2 | 674 nM (active) | 3.38 µM (active) | 2.13 µM (active) | – | 1.51 µM (active) | 2.39 µM (active) | 2.68 µM (active) | 1.9 µM (active) | inactive | – | 3.01 µM (active)
[O]=[Cr](=[O])([OH])[O][Cr](=[O])(=[O])[OH] | inactive | 7.83 µM (active) and 21.8 µM (active) | inactive | – | inactive | – | inactive | 9.86 µM (active) and 12.3 µM (active) | inactive | inactive | 3.5 µM (active) and 2.18 µM (active)
O=C(Nc1ccc(F)cc1F)c1cccnc1Oc1cccc(C(F)(F)F)c1 | 53800 nM (active) | inactive | inactive | 0.876 | inactive | inactive | inactive | inactive | inactive | – | –
CCN(CC)CCN1C(=O)CN=C(c2ccccc2F)c2cc(Cl)ccc21 | inactive | inactive | inactive | -8.22 | inactive | inactive | inactive | inactive | inactive | inactive | –
[O-][Cl+3]([O-])([O-])O | inactive | inactive | inactive | 7.85 | inactive | inactive | inactive | inactive | inactive | inactive | –
CSC(C)(C)/C=N/O | inactive | inactive | inactive | 2.63 | inactive | – | inactive | inactive | inactive | inactive | –
CC(Cc1ccc(OCC(=O)O)cc1)NCC(O)c1csc(C(F)(F)F)n1 (stereo not given) | inactive | inactive | inactive | -5.31 | inactive | – | inactive | inactive | inactive | inactive | –
COc1nc(C)nc(NC(=O)NS(=O)(=O)c2ccccc2Cl)n1 | inactive | inactive | inactive | 1.45 | inactive | inactive | inactive | inactive | inactive | – | –
Clc1cc(Cl)c(-c2cc(Cl)c(Cl)cc2Cl)cc1Cl | inactive | inactive | inactive | 1.25 | inactive | – | inactive | inactive | inactive | inactive | –
CCCCN(CCCC)C(=S)[S-].CCCCN(CCCC)C(=S)[S-].[Ni+2] | inactive | inactive | inactive | -23 | inactive | inactive | inactive | inactive | inactive | inactive | –
O=C(CCCCl)c1ccc(F)cc1 | inactive | inactive | inactive | -0.41 | inactive | – | inactive | inactive | inactive | inactive | –
CCN(CC)CCc1c[nH]c2ccccc12 | inactive | inactive | inactive | 6.8 | – | inactive | inactive | inactive | inactive | inactive | –
ClSC(Cl)(Cl)Cl | inactive | inactive | inactive | 0.633 | inactive | inactive | inactive | inactive | inactive | – | –
CSC(=O)c1c(C(F)F)nc(C(F)(F)F)c(C(=O)SC)c1CC(C)C | inactive | inactive | inactive | – | inactive | inactive | inactive | inactive | inactive | inactive | –
Nc1ccc(Cl)cc1C(=O)c1ccccc1F | inactive | inactive | inactive | -9.35 | – | inactive | – | – | inactive | – | –
CNC(=O)/C=C(\C)OP(=O)(OC)OC | inactive | inactive | inactive | – | inactive | inactive | inactive | inactive | inactive | inactive | –
